Assay [1] can be described thus: qHTS assay for small molecules that induce genotoxicity in human embryonic kidney cells expressing luciferase-tagged ATAD5 (AID 651632). Also: nearly all actives have a fitted effect of over 15% in size. Summed up: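 Reporter cells (HEK293T) express luciferase-tagged ATAD5, a protein that accumulates after DNA damage. Treat 16 hr at 37C/5% CO2, add Amplite, wait 30 min at RT, and read luminescence.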
On the technique in general: In qHTS, concentration-response curves come from the screen itself.

Assay [2] can be described thus: qHTS assay for small molecule agonists of the p53 signaling pathway - cell viability (AID 651633; calls by dose curve; also: nearly all actives have a fitted effect of over 30% in size; also: potency is read from the fitted curve at half-maximal effect). A digest of the protocol:
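p53RE-bla cells were treated with compound for 16 hours at 37 C. Cytotoxicity was then measured as CellTiter-Glo luminescence after 30 min at room temperature.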

Assay [3] in a line: qHTS assay for small molecules that induce genotoxicity in human embryonic kidney cells expressing luciferase-tagged ATAD5 - cell viability (AID 651634; calls by dose curve; also: nearly all actives have a fitted effect of over 25% in size; also: potency is read from the fitted curve at half-maximal effect). A digest of the protocol: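 Seeding of 2,000 HEK293T ATAD5-luciferase cells per well preceded pin-tool compound transfer. Plates sat 15.5 hr at 37C under 5% CO2, then fluorescence was read after 30 min with CellTiter-Fluor.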

The nature of assay [4]: qHTS assay to test for compound auto fluorescence at 535 nm (green) in HepG2 cells (AID 720675).
Assay [5] in a line: qHTS assay to test for compound auto fluorescence at 460 nm (blue) in HEK293 cells (AID 720678). Summed up: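 Measured: blue fluorescence (Ex 405/Em 460 nm) of compound-treated HEK293 cells, incubated overnight at 37C with 5% CO2 and scaled to triamterene equivalents.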
The nature of assay [6]: qHTS assay to test for compound auto fluorescence at 590 nm (red) in HEK293 cells (AID 720679). Summed up:
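Using HEK293 cells at 2,000 per well, the screen added 23 nL of each compound after cell attachment and incubated overnight (37C, 5% CO2). The plate reader then captured red-label fluorescence, Ex/Em 540/590nm.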

The nature of assay [7]: qHTS assay to test for compound auto fluorescence at 535 nm (green) in HEK293 cells (AID 720680).
Assay [8] can be described thus: qHTS assay to test for compound auto fluorescence at 460 nm (blue) in HEK293 cell free culture (AID 720681). Summed up: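 Compounds were added to cell-free DMEM with 10% FBS and fluorescence read directly. The blue channel used 405 nm excitation and 460 nm emission, with triamterene as the reference fluorophore.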
The nature of assay [9]: qHTS assay to test for compound auto fluorescence at 535 nm (green) in HEK293 cell free culture (AID 720682). A digest of the protocol:
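Cell-free medium (DMEM, 10% FBS) receives compound or DMSO by pintool. Plate read directly at Ex 485/Em 535 nm. Signal converted to fluorescein equivalency.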

Assay [10] is described as follows: qHTS assay to test for compound auto fluorescence at 590 nm (red) in HEK293 cell free culture (AID 720683). Summed up: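 Cell-free wells of DMEM with 10% FBS received compound, and intrinsic fluorescence was read at excitation/emission 540/590 nm. Values expressed as equivalence to Rose Bengal sodium.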
The nature of assay [11]: qHTS assay to test for compound auto fluorescence at 590 nm (red) in HepG2 cell free culture (AID 720684). A digest of the protocol: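 Compound was pinned into wells holding MEM with 10% FBS and no cells, and red fluorescence was read at Ex/Em 540/590 nm. Signal is expressed as auto fluorescence equivalency relative to Rose Bengal sodium.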
The nature of assay [12]: qHTS assay to test for compound auto fluorescence at 460 nm (blue) in HepG2 cell free culture (AID 720685). A digest of the protocol:
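Compound (23 nL) or DMSO pinned into cell-free MEM with 10% FBS; blue fluorescence read at 405/460 nm excitation/emission, expressed as auto-fluorescence equivalency to triamterene.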

The nature of assay [13]: qHTS assay to test for compound auto fluorescence at 535 nm (green) in HepG2 cell free culture (AID 720686).
Assay [14] in a line: qHTS assay to test for compound auto fluorescence at 460 nm (blue) in HepG2 cells (AID 720687). A digest of the protocol: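 HepG2 cells in MEM with 10% FBS, attached overnight at 37 C, were exposed to compound or DMSO for 1 hr at 37 C, 5% CO2. Blue fluorescence was read at 405/460 nm, with triamterene as reference fluorophore.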
Assay [15] deals with Glucocorticoid receptor (Homo sapiens) (UniProt P04150). Nature of the assay: qHTS assay to identify small molecule agonists of the glucocorticoid receptor (GR) signaling pathway (AID 720691; active = well fitted activation curve with a large enough effect in the signal ratio in the repeat runs, not every such curve was filed as active; the % refers to the signal ratio; also: potency is read from the fitted curve at half-maximal effect). Summed up:
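Reporter read-out: fluorescence intensity following 2 h room-temperature LiveBLAzer B/G FRET substrate loading. Prior step: GR-bla HeLa cells held 4 h, then treated 18 h at 37 C.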

Assay [16] has the same target. Description: qHTS assay to identify small molecule antagonists of the glucocorticoid receptor (GR) signaling pathway (AID 720692; active = well fitted inhibition curve with a large enough effect in the signal ratio in the repeat runs, not every such curve was filed as active; the % refers to the signal ratio; also: potency is read from the fitted curve at half-maximal effect). Summed up:
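Dexamethasone (5 nM final) stimulated a stably integrated GRE-beta-lactamase reporter in HeLa cells during 18 h co-incubation with compounds; signal was quantified as fluorescence intensity of B/G FRET substrate after 2 h.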

Assay [17] is described as follows: qHTS assay for small molecule disruptors of the mitochondrial membrane potential (AID 720635). Also: potency is read from the fitted curve at half-maximal effect. Summed up: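 HepG2 cells exposed to compound 1 hr at 37C, then Mito-MPS dye 30 min. Ratio read of aggregate (540/590 nm) versus monomer (490/535 nm) fluorescence.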
Assay [18] can be described thus: qHTS assay to test for compound auto fluorescence at 590 nm (red) in HepG2 cells (AID 720674). A digest of the protocol:
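Seeding: 2,000 HepG2 cells/well, MEM/10% FBS, overnight 37 C. Dosing: compound vs DMSO. Incubation: 1 hr, 37 C, 5% CO2. Read: fluorescence 540 ex/590 em, Rose Bengal sodium as red reference.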

Assay [19] can be described thus: qHTS assay for small molecule disruptors of the mitochondrial membrane potential - cell viability (AID 720634; calls by dose curve;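 also: human HepG2 liver cancer cells; series mostly up to about 83 µM; nearly all actives have a fitted effect of over 20% in size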). A digest of the protocol:
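Measuring cytotoxicity alongside mitochondrial potential, the screen quantified ATP by luminescence in HepG2 cells after 1 hr compound incubation and a 30 min room-temperature CellTiter-Glo step.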

Drawing on PubChem BioAssay (Tox21), this text covers Potency and outcome for 15 molecules.

Each structure is given as a SMILES string. Values joined by “and” are separate entries in the source; they are usually repeats but may differ in a detail not shown here. Equal values may be shown once. A number with no mark means an inactive call. Inconclusive results are not listed. Active and inactive are the calls of the source. Unless noted, calls follow the shape of the dose curve; as a rule, active = well fitted curve in the direction sought with a large enough effect in the repeat runs; inconclusive = weak or mixed curves; inactive = no such curve, though single readings can be large; an effect the other way counts as inactive or inconclusive.

Chain of Glucocorticoid receptor (Homo sapiens) (P04150 whole entry, looked up): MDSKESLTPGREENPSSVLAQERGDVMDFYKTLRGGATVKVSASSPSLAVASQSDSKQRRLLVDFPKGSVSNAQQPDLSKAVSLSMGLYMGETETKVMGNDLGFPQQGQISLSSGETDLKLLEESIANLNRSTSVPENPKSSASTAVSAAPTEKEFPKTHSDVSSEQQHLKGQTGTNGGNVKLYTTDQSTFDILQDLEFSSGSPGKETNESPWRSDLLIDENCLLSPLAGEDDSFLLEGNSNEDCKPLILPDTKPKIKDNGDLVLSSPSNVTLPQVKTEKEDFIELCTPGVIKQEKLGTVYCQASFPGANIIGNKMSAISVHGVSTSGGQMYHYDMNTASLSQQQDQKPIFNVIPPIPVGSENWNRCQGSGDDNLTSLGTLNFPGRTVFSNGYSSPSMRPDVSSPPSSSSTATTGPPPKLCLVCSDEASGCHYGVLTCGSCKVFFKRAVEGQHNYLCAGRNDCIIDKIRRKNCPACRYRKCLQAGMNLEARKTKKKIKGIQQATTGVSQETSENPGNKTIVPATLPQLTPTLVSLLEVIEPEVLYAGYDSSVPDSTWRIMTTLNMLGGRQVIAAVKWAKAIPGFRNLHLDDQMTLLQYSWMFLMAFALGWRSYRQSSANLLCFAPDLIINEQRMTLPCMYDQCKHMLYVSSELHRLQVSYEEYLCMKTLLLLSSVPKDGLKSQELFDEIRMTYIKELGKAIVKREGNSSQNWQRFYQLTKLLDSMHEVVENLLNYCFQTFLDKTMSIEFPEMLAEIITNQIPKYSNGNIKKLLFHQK

On to `NP(N)(=O)NC(=O)c1ccc(F)cc1`, for which the Potency result in assay [1], in [2], in [3], in [15] and in assay [16] was “inactive” throughout. Further, the result in assay [4], in assay [5], in [6], in assay [7], in [8] and in [9] was inactive. Further, the call in assay [10], in assay [11], in [12], in assay [13] and in [14] was inactive.
Regarding `COC1CC(=C(c2cccs2)c2cccs2)C[N+](C)(C)C1` (configuration not stated), the Potency entry in [1], in [2], in assay [3], in assay [17], in assay [15] and in [16] was “inactive” each time. In addition, the molecule was classed as inactive in assay [18], in [4], in assay [5], in [6], in [7] and in assay [8]. The molecule was called inactive in assay [9], in [11], in [12], in assay [13] and in assay [14].
Regarding `O=C1NC(=O)C(=O)C(=O)N1`, the Potency result in [1], in [2] and in assay [3] was “inactive” in each case. For the same molecule, the molecule was called inactive in [18], in assay [4], in assay [5], in [6], in assay [7] and in assay [8]. The molecule was called inactive in assay [9], in [10], in [11], in assay [12], in [13] and in assay [14].
As for `NCCc1cc(O)c(O)cc1O`, the Potency result in [1], in assay [2], in assay [3], in assay [15] and in assay [16] was “inactive” throughout. For the same molecule, the molecule was called inactive in assay [4], in assay [6], in assay [7], in [8], in assay [9] and in assay [10]. In addition, the molecule was called inactive in assay [11], in assay [12], in [13] and in assay [14].
With `CN1C[C@H](C(=O)N[C@]2(C)O[C@@]3(O)[C@@H]4CCCN4C(=O)[C@H](Cc4ccccc4)N3C2=O)C=C2c3cccc4[nH]cc(c34)C[C@H]21`, the Potency entry in assay [1], in [2], in assay [19] and in assay [15] was “inactive” in each case. Moreover, the call in assay [18], in assay [4], in assay [5], in assay [6], in assay [7] and in [8] was inactive. Moreover, the outcome in [9], in [11], in assay [12], in [13] and in assay [14] was inactive.
With `O=P(OCC(Br)CBr)(OCC(Br)CBr)OCC(Br)CBr` (configuration not stated), the Potency result in assay [1], in [2] and in [3] was “inactive” each time. Moreover, the call in [4], in assay [5], in assay [6], in assay [7], in [8] and in assay [9] was inactive. For the same molecule, the call in assay [10], in assay [11], in assay [12], in [13] and in assay [14] was inactive. Besides, in assay [16], the Potency was 55.7 µM (active).
With `CC(C)[C@@H](C(=O)O[C@@H](C#N)c1cccc(Oc2ccccc2)c1)c1ccc(Cl)cc1`, the Potency entry in [1], in [2] and in assay [3] was “inactive” each time. In [17], the Potency was 12.4 µM (active) and 30.6 µM (active). The molecule was classed as inactive in assay [18], in assay [4], in [5], in assay [6], in assay [7] and in [8]. For the same molecule, the outcome in assay [9], in assay [10], in [11], in [12], in assay [13] and in [14] was inactive.
On to `CC(=O)OC(c1ccccc1)C(Cl)(Cl)Cl` (configuration not stated), for which the Potency entry in assay [1], in assay [3] and in [19] was “inactive” each time. Moreover, the Potency in [17] is 54.5 µM (active). Further, the molecule was called inactive in assay [18], in assay [4], in assay [5], in [6], in assay [7] and in assay [8]. Moreover, the molecule was called inactive in assay [9], in assay [10], in [11], in assay [12], in assay [13] and in assay [14].
Consider `CCCCC(CC)COC(=O)c1c(Br)c(Br)c(Br)c(Br)c1C(=O)OCC(CC)CCCC` (configuration not stated), for which the Potency entry in assay [1], in [2], in assay [3] and in assay [16] was “inactive” throughout. For the same molecule, the outcome in [18], in [4], in assay [5], in assay [6], in assay [7] and in assay [8] was inactive. Moreover, the molecule was classed as inactive in assay [9], in assay [10], in [12], in assay [13] and in assay [14]. Besides, in assay [15], the Potency was 33.8 µM (active).
As for `CCC1(CCC(C)C)C(=O)NC(=O)NC1=O`, the Potency result in assay [1], in [2] and in [3] was “inactive” throughout. The molecule was called inactive in assay [18], in assay [4], in assay [5], in assay [6], in [7] and in assay [8]. Further, the molecule was called inactive in assay [9], in [11], in assay [12], in assay [13] and in [14].
On to `O=C(Cl)OCCOCCOC(=O)Cl`, for which the Potency entry in assay [1], in assay [2], in assay [3], in [15] and in assay [16] was “inactive” each time. For the same molecule, the result in [18], in assay [4], in [5], in [6], in assay [7] and in assay [8] was inactive. Moreover, the outcome in [9], in assay [10], in assay [11], in assay [12], in assay [13] and in assay [14] was inactive.
On to `CC(C)(C)CC(C)(C)c1ccc(O)cc1`, for which the Potency entry in [1] was “inactive”. Moreover, the Potency was 29.8 µM (active) and 30.6 µM (active) in assay [2]; 61.1 µM (active) in assay [3]; 3.35 µM (active) and 1.72 µM (active) in assay [17]. The molecule was called inactive in assay [18], in assay [4], in assay [5], in [6], in assay [7] and in assay [8]. The molecule was called inactive in assay [9], in [10], in assay [11], in assay [12], in assay [13] and in assay [14].
Take `CON(C)C(=O)Nc1ccc(Cl)cc1`: the Potency result in [1], in assay [2], in assay [3], in assay [19] and in assay [15] was “inactive” each time. The outcome in assay [4], in assay [5], in [6], in [7], in assay [8] and in assay [9] was inactive. Further, the molecule was classed as inactive in assay [12], in assay [13] and in assay [14].
In the case of `C=CCN1C[C@H](C)N([C@H](c2ccc(C(=O)N(CC)CC)cc2)c2cccc(OC)c2)C[C@H]1C`, the Potency entry in assay [1], in [2], in [3] and in assay [16] was “inactive” each time. In addition, the outcome in assay [18], in [4], in [5], in [6], in assay [7] and in [8] was inactive. The molecule was called inactive in assay [9], in assay [10], in [12], in assay [13] and in assay [14].
For the molecule `CC(C)(C)N(NC(=O)c1ccc(Cl)cc1)C(=O)c1ccccc1`, the Potency entry in [1], in [15] and in assay [16] was “inactive” each time. Moreover, the Potency in assay [17] was 60.8 µM (active). The call in assay [18], in assay [4], in [6], in [7], in assay [8] and in [9] was inactive. In addition, the call in assay [10], in assay [11], in assay [12], in assay [13] and in [14] was inactive.
